Experiment [1] can be described thus: endothelial E-selectin expression blockers – imaging, HUVEC, immunofluorescence, MLSMR starter and 10KST1 sets, primary screen (AID 487;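 active = visually confirmed hit in the image check and inhibition above 20%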;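 as to inhibition: signal is fraction of cell area covered by stained E-selectin grains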;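 as to nuclei count: 100% = median nuclei count of all wells on the same plate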). The conditions noted are these: HUVEC TNFalpha-induced E-selectin immunofluorescence imaging, at 2 µM; inhibition: stronger effect = higher value; nuclei count: measured here: cell number, toxicity.
A short description of experiment [2]: Primary imaging screen for DUSP6 inhibitors that restore phospho-Erk in transfected HeLa cells, chemical complementation (AID 609;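 active = compounds giving at least 50% inhibition in the cell-based MKP-3 phosphatase rescue imaging test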;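 as to inhibition: phospho-Erk level distribution per well compared with pooled transfected vehicle control wells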). As to conditions: HeLa MKP-3 transfected, phospho-Erk imaging KS statistic, at 10 µM, cells stimulated with TPA for 15 min.
In experiment [3] the target is Dual specificity protein phosphatase 6 (Homo sapiens) (UniProt Q16828). The description is as above. As to conditions: HeLa MKP-3 transfected, phospho-Erk imaging KS statistic; at 10 µM; stronger effect = higher value; cells stimulated with TPA for 15 min.
The target in experiment [4] is Voltage-gated potassium channel subunit beta-2 (Rattus norvegicus) (UniProt P62483). In words: inhibitors of rat Kvbeta2 reductase activity – biochemical, NADPH fluorescence, primary screen (AID 622).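 Also: slope of raw intensity against log time taken from 70 to 1610 s.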 The conditions noted are these: recombinant KvBeta, 4-cyanobenzaldehyde reduction, at 10 µM, stronger effect = higher value.
For experiment [5] the target is unchanged. In words: enhancers of rat Kvbeta2 NADPH turnover – biochemical, NADPH fluorescence, primary screen (AID 623;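 active = NADPH fluorescence slope more negative than the mean of all samples by about 3 SD, 99.7% confidence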;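 also: fluorescence intensity change per second fitted from 20 to 320 s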). As to conditions: Recombinant KvBeta, NADPH fluorescence decrease slope, 10 min; at 10 µM; stronger effect = lower value.
Experiment [6] deals with Muscarinic acetylcholine receptor M4 (Homo sapiens) (UniProt P08173). In words: M4-linked GIRK flux change, two-sided – cell-based, HEK293 M4/GIRK, thallium flux, BTC-AM, M4 allosteric agonist project, primary screen (AID 625;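 active = fluorescence slope after compound addition differing from the mean of all tested samples at 99.7% confidence, mostly higher but some lower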;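 also: thallium influx through GIRK channels coupled to M4 in HEK293 cells with BTC-AM dye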). As to conditions: at 10 µM, actives lie on both sides.
Experiment [7] can be described thus: inhibitors of larval lipid processing in zebrafish, primary screen, whole organism, PED6 fluorescence, gall bladder and intestine (AID 686;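 active = a full or partial loss of lipid-probe fluorescence in the fish gall bladder, intestine or both, judged by eye; inactive = no fluorescence loss, or compound toxic to the fish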;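 also: larvae 5 to 7 days old with five fish per well; signal comes from phospholipase A2 cleavage of quenched PED6 carried via bile; overnight exposure to compound and PED6 before scoring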). As to conditions: Zebrafish larvae PED6 lipid processing, fluorescence scoring; screened at 20 µM (by protocol).
Experiment [8] is described as follows: loss of swimming-algae plug formation – whole organism, Chlamydomonas reinhardtii, WT vs cilia-less mutant, absorbance, 96-well, primary screen (AID 463189;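 active = inhibition at or above 50% relative to wild type and mutant plate controls; inactive = inhibition below 50%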;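 also: 0% = wild type cc124 cells in DMSO and 100% = ciliumless bld1 mutant cells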). The conditions noted are these: Chlamydomonas reinhardtii gravitaxis, OD600 absorbance, 2 days; at 10 µM; stronger effect = higher value.
Setting [9] is: measured here: cell density z-score.
Where [10] appears, read: measured here: nuclear c-Myc green intensity z-score.
Setting [11] is: measured here: nuclear pErk red intensity z-score, stronger effect = higher value.

Calls of active or inactive are those of the source.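 The calls were made as follows, unless noted: active = fluorescence slope higher than the sample average by over 3 SD (cut at about -0.22 in these data, passing the limit was not always enough); inactive = the rest.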

One may read the inhibition as the relative decrease from the control value, in per cent.

Chain of Muscarinic acetylcholine receptor M4 (Homo sapiens) (P08173 whole entry, looked up): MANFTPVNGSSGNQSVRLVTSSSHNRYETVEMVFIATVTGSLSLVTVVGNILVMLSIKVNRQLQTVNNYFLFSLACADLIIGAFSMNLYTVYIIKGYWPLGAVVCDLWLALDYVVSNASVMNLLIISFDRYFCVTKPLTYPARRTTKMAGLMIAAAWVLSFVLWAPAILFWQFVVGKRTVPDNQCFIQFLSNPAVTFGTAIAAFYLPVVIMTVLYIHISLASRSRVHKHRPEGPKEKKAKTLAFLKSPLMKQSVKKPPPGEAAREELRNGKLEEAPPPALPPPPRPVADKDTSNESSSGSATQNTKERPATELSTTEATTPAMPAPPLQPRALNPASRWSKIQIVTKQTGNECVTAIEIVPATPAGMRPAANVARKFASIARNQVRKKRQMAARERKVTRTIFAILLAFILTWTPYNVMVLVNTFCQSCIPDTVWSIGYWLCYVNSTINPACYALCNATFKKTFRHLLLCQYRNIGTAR
Chain of Dual specificity protein phosphatase 6 (Homo sapiens) (Q16828 whole entry, looked up): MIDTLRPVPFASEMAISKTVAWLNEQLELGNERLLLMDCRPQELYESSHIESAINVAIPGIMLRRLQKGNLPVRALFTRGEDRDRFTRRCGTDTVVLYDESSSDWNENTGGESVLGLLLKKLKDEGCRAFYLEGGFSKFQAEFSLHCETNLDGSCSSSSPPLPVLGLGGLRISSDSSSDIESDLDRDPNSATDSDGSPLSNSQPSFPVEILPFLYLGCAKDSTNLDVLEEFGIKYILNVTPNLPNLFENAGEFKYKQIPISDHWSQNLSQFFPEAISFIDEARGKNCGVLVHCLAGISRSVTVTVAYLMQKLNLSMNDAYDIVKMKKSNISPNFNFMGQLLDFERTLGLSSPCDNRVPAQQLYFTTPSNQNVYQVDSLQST
Chain of Voltage-gated potassium channel subunit beta-2 (Rattus norvegicus) (P62483 whole entry, looked up): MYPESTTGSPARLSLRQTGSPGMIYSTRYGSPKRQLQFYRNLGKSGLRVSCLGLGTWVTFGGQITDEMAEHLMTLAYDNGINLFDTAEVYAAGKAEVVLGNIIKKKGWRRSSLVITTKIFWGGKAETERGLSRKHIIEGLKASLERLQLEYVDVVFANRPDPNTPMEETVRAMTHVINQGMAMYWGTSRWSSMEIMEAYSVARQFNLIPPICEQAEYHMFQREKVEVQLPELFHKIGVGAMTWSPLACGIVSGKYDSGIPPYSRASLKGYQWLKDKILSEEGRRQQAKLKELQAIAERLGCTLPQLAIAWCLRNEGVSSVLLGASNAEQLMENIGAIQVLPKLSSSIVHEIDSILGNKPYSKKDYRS

`Cc1ccc(N2CN=c3s/c(=C\c4cccnc4)c(=O)n3C2)cc1`: the inhibition was -18.9% (inactive) in experiment [1], 1.75% (inactive) in experiment [3] and 36.5% (inactive) in experiment [8]. This molecule gave a nuclei count in experiment [1] of 87.4%. Also, the z-score in experiment [2] (setting [9]) was -0.873; in experiment [2] (setting [10]), 0.442; in experiment [2] (setting [11]), 0.633. For the same molecule, the fluorescence slope is -0.483 (inactive) in experiment [4] and 0.00552 (inactive) in experiment [6]. Moreover, the NADPH fluorescence slope in experiment [5] is -4.2e-05 (inactive). Besides, the outcome in experiment [7] was inactive.

For `CC1(c2cnc(Nc3ccccc3)s2)CCC(=O)O1` (stereo not drawn), the inhibition in experiment [1] is -192% (inactive); in experiment [3], 24.7% (inactive); in experiment [8], 9.89% (inactive). The nuclei count in experiment [1] was 138%. Moreover, the z-score in experiment [2] (setting [9]) is 0.619; in experiment [2] (setting [10]) it was -0.905; in experiment [2] (setting [11]), -1.23. The fluorescence slope in experiment [4] is -0.359 (inactive); in experiment [6] it was 0.00609 (inactive). The NADPH fluorescence slope in experiment [5] was 1.9e-06 (inactive). In experiment [7], the outcome was “active; weak signal in gallbladder only”.

On to `O=C(NCCO)C1(c2ccccc2)CCCC1`, for which the results for the inhibition in experiment [1], in experiment [3] and in experiment [8] were -0.2% (inactive), 20.8% (inactive) and -4.89% (inactive), respectively. The nuclei count in experiment [1] came to 87.4%. For the same molecule, the z-score in experiment [2] (setting [9]) is -1.49; in experiment [2] (setting [10]), 2.28; in experiment [2] (setting [11]) it was -1.5. The fluorescence slope is -0.406 (inactive) in experiment [4] and 0.00732 (inactive) in experiment [6]. Also, the NADPH fluorescence slope in experiment [5] was -8.2e-06 (inactive). Also, the outcome in experiment [7] was inactive.

Take `CCOC(=O)C(OC(=O)c1sc(=S)n(C)c1C)C(C)=O` (stereo not drawn): the values for the inhibition in experiment [1], in experiment [3] and in experiment [8] were -34.4% (inactive), 7.48% (inactive) and 63.7% (active), respectively. Besides, in experiment [1], the nuclei count was 86.4%. The z-score is 0.548 in experiment [2] (setting [9]), -0.227 in experiment [2] (setting [10]) and -0.266 in experiment [2] (setting [11]). Further, the figures for the fluorescence slope in experiment [4] and in experiment [6] were -0.553 (inactive) and 0.00794 (inactive), respectively. In addition, in experiment [5], the NADPH fluorescence slope was -3.9e-05 (inactive). In experiment [7], the outcome was inactive.

Take `O=C(Oc1ccccc1)c1c(Cl)cccc1P(=O)(O)O`: the inhibition in experiment [1] is -22.4% (inactive); in experiment [3], -0.159% (inactive); in experiment [8] it was -7.77% (inactive). This molecule displayed a nuclei count in experiment [1] of 146%. For the same molecule, the values for the z-score in experiment [2] (setting [9]), in experiment [2] (setting [10]) and in experiment [2] (setting [11]) were -1.16, 0.0504 and -1.03, respectively. Further, the fluorescence slope was -0.396 (inactive) in experiment [4] and 0.00459 (inactive) in experiment [6]. In addition, the NADPH fluorescence slope in experiment [5] is -2.5e-05 (inactive). For the same molecule, the outcome in experiment [7] was inactive.

For the molecule `C=C(Br)CN1CCN(CC(=C)Br)CC1`, the values for the inhibition in experiment [1], in experiment [3] and in experiment [8] were -179% (inactive), 17% (inactive) and 5.24% (inactive), respectively. In experiment [1], this molecule yielded a nuclei count of 175%. The z-score was 2.33 in experiment [2] (setting [9]), -0.834 in experiment [2] (setting [10]) and -0.983 in experiment [2] (setting [11]). In addition, the fluorescence slope is -0.428 (inactive) in experiment [4] and 0.00828 (inactive) in experiment [6]. The NADPH fluorescence slope in experiment [5] was -2.9e-05 (inactive). The outcome in experiment [7] was inactive.

For `CN(CCOC(=O)c1cccc(Br)c1)C(C)(C)C`, the figures for the inhibition in experiment [1], in experiment [3] and in experiment [8] were -47% (inactive), 7.48% (inactive) and 30.2% (inactive), respectively. The molecule also came in with a nuclei count in experiment [1] of 134%. The z-score in experiment [2] (setting [9]) was -0.456; in experiment [2] (setting [10]), 0.868; in experiment [2] (setting [11]) it was 2.16. Also, the results for the fluorescence slope in experiment [4] and in experiment [6] were -0.405 (inactive) and 0.00522 (inactive), respectively. Moreover, the NADPH fluorescence slope in experiment [5] is -4e-05 (inactive). The outcome in experiment [7] was inactive.

As to `COC(=O)C1C(=O)NCC1c1ccccc1` (stereo not drawn), the inhibition in experiment [1] is 1.3% (inactive); in experiment [3], 49.5% (inactive); in experiment [8], 31.4% (inactive). In experiment [1], this molecule registered a nuclei count of 81.1%. In addition, the z-score in experiment [2] (setting [9]) was 5.99; in experiment [2] (setting [10]), -1.76; in experiment [2] (setting [11]), -1.15. For the same molecule, the fluorescence slope in experiment [4] is -0.482 (inactive); in experiment [6], 0.00479 (inactive). For the same molecule, the NADPH fluorescence slope in experiment [5] is -4e-05 (inactive). The outcome in experiment [7] was inactive.

For the origin of these results see PubChem BioAssay.
